Screening results as filed in PubChem.
GIRK2 act = GIRK2 channel activators by thallium flux; 34,000 tested, under 10 active; HEK293 GIRK2/NPY4 cells, thallium flux fluorescence; activation (% efficacy), % for hits at 37.5 µM;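 active = primary screen hit, no activity in plain HEK293 cells, and in GIRK2-only cells above 5% efficacy rising with concentration; inactive = the rest, including fluorescent compounds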;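 note: efficacy is normalized control-subtracted fluorescence 15 s after thallium addition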
Target sequence (P48051 whole entry, looked up): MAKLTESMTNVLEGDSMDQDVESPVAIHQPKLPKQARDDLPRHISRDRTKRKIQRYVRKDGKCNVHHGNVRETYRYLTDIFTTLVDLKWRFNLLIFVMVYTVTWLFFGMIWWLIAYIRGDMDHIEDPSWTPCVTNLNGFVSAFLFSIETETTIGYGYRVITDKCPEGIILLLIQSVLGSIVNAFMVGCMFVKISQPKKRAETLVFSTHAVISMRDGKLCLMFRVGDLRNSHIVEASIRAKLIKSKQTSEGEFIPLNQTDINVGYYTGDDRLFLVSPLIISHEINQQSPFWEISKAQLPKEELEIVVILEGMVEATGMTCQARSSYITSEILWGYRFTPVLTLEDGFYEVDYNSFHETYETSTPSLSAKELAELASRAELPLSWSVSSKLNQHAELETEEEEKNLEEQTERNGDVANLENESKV
GluA2 TARP mod = modulates AMPAR-stargazin complexes; O88602+P19491; calls only at 30 µM; AID 1259245; actives 3.5% (n = 40,000); HEK293 GluA2+stargazin, membrane potential dye (FDSS), glutamate EC50; hits were called plate by plate, in both directions;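 active = any of four per-well response measures lying three or more SD from its plate-wide compound average, in either direction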
* hit, by the source's call; i = inactive; . = no result shown; + = active, no number; [ ] = remark or other dose. This excerpt belongs to a sample that is enriched for hits.

SMILES | GIRK2 act | GluA2 TARP mod
Cc1ccc(C)c(Sc2cc(N3CCC(C(=O)NCC(C)C)CC3)ncn2)c1 | i | i
Cc1cccc2sc(NC(=O)c3ccno3)nc12 | i | i
CCOc1ccccc1C(=O)NCC1CCN(c2ncccn2)CC1 | i | +
Cc1cc(NC(=O)C(=O)NCC2(c3cccs3)CCCC2)c2ccccc2n1 | 6.0%*[75 µM] | .
Cn1c(CSc2nc(N)cc(N)n2)nnc1SCC(=O)NC1CCCCC1 | . | i
O=C(COc1ccc2ccccc2c1)NCC(O)c1ccc(C(F)(F)F)cc1 (stereo not given) | i | .
CCOC(=O)c1c(SCc2ccccc2)nc(=O)[nH]c1C | i | +
Cc1cc(NC(=O)Cc2cccs2)n(-c2nc3c(cnn3-c3cccc(Cl)c3)c(=O)[nH]2)n1 | i | .
Cc1cc(C)c2c(n1)nn1c(NC(C)c3ccccc3)cc(C)nc21 (stereo not given) | i | i
CN(C)CCSc1ccc(NC(=O)C2CC2)nn1 | i | i
COc1nn(C)cc1C(=O)NCC(=O)Nc1ccc(C#N)cc1 | i | i
Cc1ccc(C(=O)Nc2ccc(Nc3nc(C)cc(N4CCCCC4)n3)cc2)cc1 | . | +
Cc1nn2c(N3CCN(c4ccccn4)CC3)cc(C(C)C)nc2c1-c1ccccc1 | i | i
Cn1c(=O)c2cc(C(=O)Nc3cccc(S(N)(=O)=O)c3)sc2n(C)c1=O | i | +
COc1ccc(Nc2cc(C)nc(N3CCN(C(=O)C4CCCC4)CC3)n2)cc1 | i | +
COc1ccc(C)c2sc(N(CCN3CCOCC3)C(=O)c3ccc(Br)s3)nc12 | . | +
COc1ccc(S(=O)(=O)NCC#CCN2CCc3ccccc3C2)cc1C | i | +
CCn1nccc1C(=O)Nc1nnc(-c2ccc(OC)cc2OC)o1 | i | +
Cn1c(=O)c2c(nc(N3CCCCCC3)n2CC(O)COc2ccccc2)n(C)c1=O (stereo not given) | . | i
CCc1ccc(Oc2cc(N3CCC(C(=O)NCc4ccc(F)c(Cl)c4)CC3)ncn2)cc1 | i | +
COc1ccc(C2CCN(C(=O)c3cccs3)C2)cc1 (stereo not given) | i | .
Cc1nn(C2CCS(=O)(=O)C2)c2nc(-c3ccccc3)cc(C(=O)Nc3ccccc3C(N)=O)c12 (stereo not given) | i | i
COc1ccc(OC)c(S(=O)(=O)Nc2ccc3c(c2)CCCN3S(=O)(=O)c2ccccc2)c1 | . | i
Cc1cccc(Nc2ccc(N3CCN(C(=O)Cc4cccs4)CC3)nn2)n1 | i | +
COc1ccc(C(=O)C2C(=O)N(c3ccccc3)N=C2C)cc1OC (stereo not given) | i | i
SMILES | GIRK2 act | GluA2 TARP mod
O=C1CCCC(=O)N1CCS(=O)(=O)NCc1cccc(Oc2ccc(F)cc2)c1 | i | i
COc1ccccc1Cc1noc(C2CN(CC(=O)Nc3cccc(C(F)(F)F)c3)C2)n1 | i | .
COC(=O)c1ccc2occ(-c3oc4ccc(C(=O)OC)cc4c3O)c2c1 | i | +
Cc1ccc(C)c(CN2C(=O)N(c3cc(C)ccc3C)C3CS(=O)(=O)CC32)c1 (stereo not given) | . | +
O=C(COc1ncccn1)N1CCN(c2ccc(Nc3ccccn3)nn2)CC1 | i | +
CS(=O)(=O)N1CCC(C(=O)NCCCn2nc(-c3ccncc3)ccc2=O)CC1 | i | i
CCOc1ccccc1C(=O)NCC(O)(c1ccccc1)C1CC1 (stereo not given) | . | +
CCOc1ccccc1C(=O)N1CCN(c2ncnc3c2nnn3-c2ccc(OC)cc2)CC1 | . | +
COc1cc(C)ccc1OCC(=O)N1CCN(c2ccc3nncn3n2)CC1 | i | i
O=C(Nc1cccc(C(F)(F)F)c1)c1ccc(S(=O)(=O)N2CCCC2)o1 | i | i
CCOC(=O)N1CCN(C(c2ccc(F)cc2)c2sc3nc(CC)nn3c2O)CC1 (stereo not given) | i | i
CCOc1ccccc1NC(=O)CSc1nnnn1-c1ccccc1C(F)(F)F | i | i
CC(C)(C)n1nc2c(c1-n1cccc1)CN(C(=O)Cn1c(=O)oc3ccccc31)C2 | i | i
COCCn1c(NC(=O)Nc2ccc(OC)cc2)c2ccccc2nc1=O | i | i
O=C(Nc1ccc2cn[nH]c2c1)c1ccc(=O)[nH]n1 | i | +
O=C(CN1CCC(c2nnc(C3CC3)o2)CC1)NCCc1ccccc1 | i | +
COc1ccc(OC)c(-c2ccc(=O)n(Cc3ccccc3)n2)c1 | i | i
Cc1ccccc1-c1ccc(N2CCC(C(=O)Nc3ccc4c(c3)OCO4)CC2)nn1 | i | i
COc1ccccc1-c1ccc(=O)n(Cc2cccc3ccccc23)n1 | i | i
COC(=O)NC(C)c1nc2ccccc2n1Cc1ccccc1F (stereo not given) | i | i
Cc1ccc(Cn2c(=O)c3c(N4CCN(C(=O)c5ccco5)CC4)c(C)cnc3n(C)c2=O)cc1 | . | i
Cc1ccc(SCCC(=O)Nc2sc3c(c2-c2nc4ccccc4s2)CCN(C)C3)cc1 | . | i
Nc1c(C(=O)NCCc2ccccc2)nnn1-c1ccc(Cl)cc1 | i | i
Cc1ccc2nc(N(Cc3ccccc3)C(=O)CCCS(=O)(=O)c3ccc(F)cc3)sc2c1 | . | i
Cc1ccc(-c2ncc3c(SCC(=O)Nc4ccc5c(c4)OCCO5)ncnc3n2)cc1 | i | i
SMILES | GIRK2 act | GluA2 TARP mod
COc1ccc(-c2ccc(=O)n(CCCC(=O)N3CCc4ccccc43)n2)cc1OC | i | i
O=C(Cc1cccs1)N1CCN(c2ccccn2)CC1 | . | i
Cc1onc(C(C)(C)C)c1C(=O)O | i | i
COc1ccc(CC(=O)Nc2ccc3c(c2)CCCN3S(=O)(=O)c2ccc(OC)cc2)cc1 | . | i
CN(C)C(CNC(=O)C1CCCCC1)c1cccs1 (stereo not given) | i | i
Cc1ccc(Nc2cc(C)nc(Nc3ccc(NC(=O)c4ccc5c(c4)OCO5)cc3)n2)cc1 | . | i
N#Cc1ccccc1NC(=O)C(=O)NCC1CCN(Cc2ccco2)CC1 | i | i
Cc1cc(C)cc(OCC(O)Cn2c(C3CC(=O)N(Cc4ccccc4)C3)nc3ccccc32)c1 (stereo not given) | i | i
Cc1ccc(S(=O)(=O)N2CCN(CCn3cccn3)CC2)c(C)c1 | i | +
COc1cccc(-c2cc(CC(=O)NCCN3CCOCC3)no2)c1 | i | i
Cc1nnsc1C(=O)N1CCC(CNC(=O)c2c(-c3ccccc3Cl)noc2C)CC1 | i | i
O=C(CC1CCCCN1S(=O)(=O)c1ccccc1)NC1CCCCCC1 (stereo not given) | . | +
CCCc1c(C(=O)NCc2ccccc2OC)nnn1-c1ccccc1 | i | i
COc1cccc(C(=O)NCC2CCN(C(C)C)CC2)c1 | . | i
CCNc1cc(C)nc(N2CCN(C(=O)COc3ccccc3)CC2)n1 | i | i
Cc1c(C)n2c3c(=O)n(CC(N)=O)c(=O)n(C)c3nc2n1-c1ccc(Br)cc1 | . | i
CCOC(=O)C(C)Sc1ccnc2c1c(=O)n(C)c(=O)n2C (stereo not given) | i | i
O=C(c1ccc([N+](=O)[O-])s1)N(CCN1CCOCC1)c1nc2c(F)cccc2s1 | i | i
CC(=O)N1CCN(c2oc(-c3ccccc3C)nc2S(=O)(=O)c2ccc(C)cc2)CC1 | i | +
COc1ccc(C)c2sc(NC(=O)c3cc(C)no3)nc12 | i | +
Cc1cc(CNC(=O)C(=O)Nc2cc(N3CCCS3(=O)=O)ccc2C)c(C)o1 | i | .
